From PubChem BioAssay (NCI) come the findings set out here.

Test systems include HCT-15 colon; HT29 colon; SNB-75 CNS; SNB-19 CNS; U251 CNS; SK-MEL-5 melanoma; UACC-62 melanoma; LOX IMVI melanoma; SK-MEL-28 melanoma.
Holding throughout (test): NCI-60 one-dose screen, 48 h (100 = growth as untreated, 0 = no growth, -100 = all killed)
Conditions in all cases: 10 µM

The panel holds about 83,000 compounds, 20% with a hit somewhere; the sample as a whole holds those more often.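 How to read the values: 0–100, growth inhibition (40 = 60% inhibited); 0, no net growth; -100 to 0, cell death (-40 = 40% of starting cells died; -100 = all dead).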 Unmarked numbers belong to inactive results. Calls of active or inactive are those of the source. The calls were made as follows: active = growth percent below 10; inactive = the rest.

With `Nc1cc(-c2ccc(Cl)cc2)nn1-c1nc2ccccc2nc1Cc1ccccc1`, the growth is 74.4% in the assay on HCT-15 colon; 69.7% in the assay on HT29 colon; 84.4% in the assay with SNB-75 CNS; 89.9% in the assay on SNB-19 CNS; 90.8% in the assay on U251 CNS; 86.7% in the assay with SK-MEL-5 melanoma. Besides, the figures for the growth in the assay with UACC-62 melanoma, with LOX IMVI melanoma and with SK-MEL-28 melanoma were 87.8%, 93.3% and 92.9%, respectively.

As to `CCNc1nc(C(F)(F)F)nc2c1sc(=S)n2-c1ccccc1`, the growth in the assay with HCT-15 colon is 94.7%; in the assay with HT29 colon it was 88.8%; in the assay on SNB-75 CNS it was 99.2%; in the assay with SNB-19 CNS, 107%; in the assay on U251 CNS, 93.3%; with SK-MEL-5 melanoma, 87.6%. For the same compound, the growth was 93.9% in the assay with UACC-62 melanoma, 88.6% with LOX IMVI melanoma and 112% in the assay on SK-MEL-28 melanoma.

Take `Cc1nn(-c2ccccc2)c2nc(Cl)c(C=O)c(-c3ccccc3)c12`: the growth is 94.8% in the assay on HCT-15 colon; 56.7% in the assay with HT29 colon; 106% with SNB-75 CNS; 95.6% with SNB-19 CNS; 92.8% with U251 CNS; 87.1% with SK-MEL-5 melanoma. Also, the growth with UACC-62 melanoma was 79.4%; in the assay with LOX IMVI melanoma, 86.9%; with SK-MEL-28 melanoma, 107%.

For the compound `CCOC(=O)c1sc2ncnc(Nc3ccc(NC(=O)Nc4ccc(Cl)cc4)cc3)c2c1C`, the growth is 33.9% with HCT-15 colon; 43% with HT29 colon; 17.6% in the assay on SNB-75 CNS; 73.7% in the assay with SNB-19 CNS; 26.3% in the assay with U251 CNS; 32.2% in the assay on SK-MEL-5 melanoma. In addition, the growth in the assay with UACC-62 melanoma is 78.8%; in the assay with LOX IMVI melanoma, 44.4%; in the assay on SK-MEL-28 melanoma, 79.5%.

Consider `Nc1ccc(-c2cccs2)cc1NC(=O)c1ccc(CCCC(=O)Nc2ccc(C3CC3N)cc2)cc1` (stereo not given), for which the growth is 87.2% in the assay with HCT-15 colon; 64.8% in the assay with HT29 colon; 111% in the assay on SNB-75 CNS; 90.8% with SNB-19 CNS; 7.02% (active) in the assay with U251 CNS; 20% with SK-MEL-5 melanoma. Also, the growth was 45.5% with UACC-62 melanoma, 19% with LOX IMVI melanoma and 83.1% with SK-MEL-28 melanoma.

In the case of `COc1ccc2nc(Cl)c(Cn3nnc(Cc4ccccc4)n3)cc2c1`, the growth is 36.5% with HCT-15 colon; 27.4% with HT29 colon; 57.1% with SNB-75 CNS; 58% in the assay on SNB-19 CNS; 53.2% in the assay on U251 CNS; -47.2% (active) in the assay with SK-MEL-5 melanoma. The results for the growth in the assay with UACC-62 melanoma, in the assay on LOX IMVI melanoma and in the assay on SK-MEL-28 melanoma were 35.1%, 42.9% and 47.5%, respectively.

On to `COc1cc(NC(=O)C2=C(N3CCOCC3)/C(=C/c3ccc(Cl)cc3)CC2)cc(OC)c1OC`, for which the growth with HCT-15 colon is 73%; in the assay with HT29 colon it was 86%; with SNB-75 CNS, 90.5%; in the assay with SNB-19 CNS, 79.3%; in the assay on U251 CNS it was 91.2%; with SK-MEL-5 melanoma, 66.3%. Besides, the growth is 73.1% in the assay with UACC-62 melanoma, 89.4% with LOX IMVI melanoma and 112% with SK-MEL-28 melanoma.

In the case of `CN(C)c1ccc(/C=N/NC(=O)c2cccc3ccccc23)c(Cl)c1`, the growth in the assay on HCT-15 colon is 27.9%; in the assay with HT29 colon it was 12.9%; with SNB-75 CNS, 20.3%; in the assay with SNB-19 CNS, 52.6%; in the assay on U251 CNS it was 23.9%; in the assay on SK-MEL-5 melanoma, 24.3%. Moreover, the values for the growth in the assay with UACC-62 melanoma, in the assay on LOX IMVI melanoma and in the assay on SK-MEL-28 melanoma were 46.4%, 37.9% and 42%, respectively.

As to `CCCCCCCCCCCCCCCCCC[n+]1ccc2c(C)c3c(c(C)c2c1)c1cc(O)ccc1n3CC`, the growth was 48.8% in the assay on HCT-15 colon; 17.2% in the assay on HT29 colon; 24.5% in the assay on SNB-75 CNS; 5.25% (active) in the assay with SNB-19 CNS; -34.9% (active) with U251 CNS; -94.2% (active) with SK-MEL-5 melanoma. The growth was -11.8% (active) in the assay with UACC-62 melanoma, 20.6% in the assay on LOX IMVI melanoma and 7.4% (active) in the assay on SK-MEL-28 melanoma.

With `O=C1c2c(c3c4ccccc4n(CCCCCCN4CCOCC4)c3c3[nH]c4ccccc4c23)C(=O)N1O`, the growth in the assay on HCT-15 colon was 16.5%; in the assay with HT29 colon it was 24.3%; in the assay with SNB-75 CNS, 74.9%; in the assay on SNB-19 CNS it was 97%; with U251 CNS, -23.2% (active); with SK-MEL-5 melanoma, 23.4%. Moreover, the growth in the assay with UACC-62 melanoma is 82.7%; in the assay on LOX IMVI melanoma, -88.4% (active); in the assay with SK-MEL-28 melanoma it was 118%.

Turning to `N#Cc1c(-c2ccc(Cl)cc2)cc(-c2cc(O)ccc2O)nc1N`, the growth in the assay with HCT-15 colon is 43.8%; with HT29 colon, 87.3%; in the assay with SNB-75 CNS it was 32.8%; in the assay on SNB-19 CNS, 26.5%; in the assay with U251 CNS, -26.5% (active); with SK-MEL-5 melanoma it was -79.9% (active). Besides, the figures for the growth in the assay on UACC-62 melanoma, in the assay with LOX IMVI melanoma and in the assay on SK-MEL-28 melanoma were -25.6% (active), -56.2% (active) and 18.4%, respectively.

For the compound `CN1C(=O)C2(Nc3cc(Cl)ccc3S2)c2cc(Cl)ccc21` (stereo not given), the growth with HCT-15 colon is 76.7%; with HT29 colon, 101%; in the assay on SNB-75 CNS it was 69.2%; in the assay with SNB-19 CNS, 97.2%; with U251 CNS, 93.2%; in the assay on SK-MEL-5 melanoma, 84.9%. Besides, the growth in the assay on UACC-62 melanoma was 69.9%; in the assay on LOX IMVI melanoma it was 78.8%; in the assay with SK-MEL-28 melanoma, 101%.

Consider `COc1ccc(C2CC(c3cc(OC)c(OC)c(OC)c3)=NN2)cc1` (stereo not given), for which the growth with HCT-15 colon was 36.2%; with HT29 colon, 29.9%; in the assay on SNB-75 CNS, 68.5%; with SNB-19 CNS, 68.3%; in the assay on U251 CNS, 26.2%; with SK-MEL-5 melanoma, 81.4%. The growth was 67% with UACC-62 melanoma, 43.9% with LOX IMVI melanoma and 113% in the assay on SK-MEL-28 melanoma.

Turning to `COc1ccc2c(c1)CC=C1[C@@H]2CC[C@]2(C)C(=O)/C(=N/O)C[C@@H]12`, the growth in the assay with HCT-15 colon was 75.8%; in the assay on HT29 colon, 67.8%; in the assay on SNB-75 CNS, 58%; in the assay on SNB-19 CNS, 93.4%; in the assay with U251 CNS it was 96.4%; with SK-MEL-5 melanoma, 89.7%. In addition, the growth in the assay on UACC-62 melanoma is 97.7%; with LOX IMVI melanoma, 70.3%; in the assay on SK-MEL-28 melanoma, 112%.

In the case of `CNC(=O)c1cc(Oc2ccc3c(c2)sc2nc(-c4ccc(N)cc4)cn23)ccn1`, the growth with HCT-15 colon is 11%; in the assay on HT29 colon, 0.705% (active); in the assay with SNB-75 CNS, 38.4%; in the assay with SNB-19 CNS, 32.1%; with U251 CNS it was 11.5%; in the assay on SK-MEL-5 melanoma, -0.651% (active). In addition, the figures for the growth with UACC-62 melanoma, in the assay with LOX IMVI melanoma and with SK-MEL-28 melanoma were 41.9%, 22.7% and 66.1%, respectively.
